The source of these data is PubChem BioAssay (NCI).

The panel holds about 79,000 compounds, 15% with a hit somewhere; the sample as a whole holds those more often. Activity calls are given as the source filed them. Rule as the data show it: active = growth inhibition above about 70%; inactive = the rest.

This test is described as follows: NCI Yeast Anticancer Drug Screen. Data for the sgs1 mgt1 strain (AID 161).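 Also: 0% = growth of cultures given vehicle only.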 Conditions: S. cerevisiae sgs1 mgt1 strain, at 50.0 µM, hits give high values. A digest of the protocol: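 Growth of a repair-deficient yeast mutant was monitored after compound treatment and expressed as inhibition relative to vehicle-treated cultures.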
For the molecule `CCc1ccc(/C(C)=N/NC(N)=S)cc1`, the growth inhibition was 42.8% (inactive). The result for `CC(C)/C=C1\CCOC1=O` reads 39.8% (inactive); that for `COc1c(C(=O)/C(=N/Nc2ccccc2)C(C)=O)c(O)c(OC)c2occc12`, 73.2% (active); that for `COc1ccc(CC/C(=N/O)c2ccccc2)cc1`, 93.8% (active). The result for `CCOC(=O)C1(C#N)C(c2ccccc2)C1(C#N)C#N` (stereo not drawn) reads 98.5% (active). The result for `COc1ccc(OC)c(/C=C/NC=O)c1` reads -6.4% (inactive); that for `CC(=O)Oc1ccc(-c2ccc(Br)cc2)cc1`, 96.4% (active).

Take `COC(=O)/C(C#N)=C/c1cc(OC)c(O)cc1Br`: the growth inhibition is 42.1% (inactive). Consider `CCC(C1SC(=S)NC1=O)C1SC(=S)NC1=O` (stereo not drawn), for which the growth inhibition is 99.4% (active). The result for `CCC(C)c1ccc(O)c(C(C)c2ccccc2)c1` (stereo not drawn) reads 92.9% (active); that for `C/C(=N\NC(=S)N1CCN(c2ccccc2)CC1)c1nccs1`, 91.1% (active); that for `COc1ccc2c(C(=O)c3ccccc3)c3[n+](cc2c1OC)CCc1cc2c(cc1-3)OCO2`, 52.1% (inactive). The result for `Cc1cccc(C[N+](C)(C)CCCO)c1C` reads -0.35% (inactive); that for `c1ccc(N=C2SC3=NCCN3C2=Nc2ccccc2)cc1`, 72% (active); that for `Cc1ccc(SCc2ccccc2Cl)nn1`, -2.3% (inactive). For the molecule `CCCc1cc(=O)oc2c3c(c4c(c12)OC(C)(C)CC4)O[C@H](C)[C@H](C)C3=O`, the growth inhibition is 88.2% (active). The figure for `CC1(C)COC(c2cccc(C(O)c3ccc(Cl)cc3)c2)=N1` (stereo not drawn) is 72.5% (active). The result for `CCOC(=O)c1cc(NC(=O)c2cc(NC(=O)c3cc(NC(=O)c4c(-c5ccccc5)noc4C)cn3C)cn2C)cn1C` reads 59.1% (inactive).
